Measured values from PubChem BioAssay AID1852 (Sanford-Burnham Center for Chemical Genomics, 2009).
Out of some 2,500 compounds screened, about 1,100 (44%) were called active. So high a share suggests a set chosen from earlier hits. This is one part of the list. Unmarked numbers belong to inactive results.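 The calls were made as follows: active = inhibition above 50% at 4 µM in the single-point screen; inactive = inhibition of 50% or less.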

Assay: blockers of TNF-a NF-kB luciferase induction – cell-based, HEK293T NF-kB-Luc, luminescence, selectivity assay for NOD1/NOD2 signaling inhibitor project, primary screen (AID 1852)
Conditions: TNF-a induced, 14 h, at 4 µM, hits give high values

Structure (SMILES) | inhibition
O=S(=O)(/C(=C/c1ccc(C(F)(F)F)cc1)c1nc2ccccc2[nH]1)c1ccccc1 | 72.8% (active)
CCCCN(CC)S(=O)(=O)c1ccc(C(=O)Nc2nnc(-c3ccccc3Cl)o2)cc1 | 59.6% (active)
Cc1ccc(-c2onc3ccc(C(=O)/C=C/N(C)C)cc23)cc1 | 14.5%
CCOc1cc(/C=C2\CN(C)C/C(=C\c3ccc(O)c(OCC)c3)C2=O)ccc1O | 65.5% (active)
COc1ccc(-n2nnnc2S(=O)(=O)CC(=O)N2CCCCC2)cc1 | 102% (active)
COc1ccccc1CNc1ncnc2sccc12 | 54.1% (active)
CCC(C)[C@@H](NC(=O)OC(C)(C)C)c1nnc(S(=O)(=O)Cc2cccc(C)c2)o1 (stereo not given in full) | 45.7%
COc1cc(OC)c(N(C)S(=O)(=O)c2cccc(C(=O)OCC(=O)c3c[nH]c4ccccc34)c2)cc1Cl | 92.4% (active)
COCCCNC(=O)c1sc2ncnc(N3CCc4ccccc4C3)c2c1C | 44.9%
CCCc1nc(SCC(=O)N2CCC(Cc3ccccc3)CC2)c2c(=O)n(C)c(=O)n(C)c2n1 | -11.3%
CS(=O)(=O)Nc1ccccc1C(=O)Nc1cc(Cl)cc(Cl)c1 | 74.6% (active)
COc1ccc2cc3c(N)nn(C(=O)c4ccc(Cl)c([N+](=O)[O-])c4)c3nc2c1 | 43.3%
CCOC(=O)N1CCN(C(=O)C2CCCN(Cc3nc(-c4ccc(Cl)cc4)oc3C)C2)CC1 (stereo not given) | 56.2% (active)
CC(C)n1c(SCC(=O)N2CCCCC2)nc2c1c(=O)n(C)c(=O)n2C | 40.9%
CC1Sc2ccc(S(=O)(=O)N3CCC(C(=O)Nc4ccc(Cl)cc4)CC3)cc2NC1=O (stereo not given) | 44%
N/C(=N\OC(=O)c1cccc2ccccc12)c1ccc(Br)cc1 | -0.8%
Fc1ccc(CSc2nnc(-c3ccncc3)o2)cc1 | 70.1% (active)
CC1=Nc2ccccc2/C1=C/c1sc(=N)n(-c2nccs2)c1O | 99.2% (active)
CN(C)S(=O)(=O)c1ccc(C(=O)Nc2nc(-c3cc4ccccc4o3)cs2)cc1 | 36.3%
COc1cc([N+](=O)[O-])ccc1-c1ccc(/C=N/NC(=O)c2ccccc2O)o1 | 0.6%
O=C(Nc1nc2ccccc2n1CCOc1ccc(Cl)cc1)c1ccco1 | 102% (active)
O=CN1CCN(c2c([N+](=O)[O-])c(=O)oc3ccccc23)CC1 | -17%
Cc1cccc(NC(=S)N/N=C/c2ccc([N+](=O)[O-])s2)c1 | 106% (active)
CC(NC(=O)OC(C)(C)C)C(=O)Oc1cc2oc(=O)cc(-c3ccccc3)c2cc1Cl (stereo not given) | 84.3% (active)

Structure (SMILES) | inhibition
O=C(NC1CCCC1)c1sc(=S)n2c1[nH]c(=O)c1ccccc12 | 72.6% (active)
c1ccc(CNc2ncnc3ccccc23)cc1 | 65.6% (active)
Cc1ccccc1C(=O)Nc1ccc(-c2nc3ccc(C(=O)c4ccccc4)cc3[nH]2)cc1 | 38.3%
O=[N+]([O-])c1ccc(Sc2nccn2Cc2ccccc2)c([N+](=O)[O-])c1 | -0.6%
O=C(NCCc1ccccc1)c1ccc2c(c1)OCO2 | -77.5%
CS(=O)(=O)c1ccc(C(=O)OCc2nnc(-c3ccccc3)o2)cc1[N+](=O)[O-] | 38.9%
O=C(Nc1ccc(S(=O)(=O)N2CCOCC2)cc1)c1ccc(CN2CCc3ccccc3C2)cc1 | 65.5% (active)
COc1ccc(NS(=O)(=O)c2ccc(-c3cnc(C4CC4)o3)cc2)cc1OC | 38.9%
O=C(c1nnsc1S(=O)(=O)c1ccc(Cl)cc1)N1CCOCC1 | 52% (active)
COc1ccc(S(=O)(=O)NCC2CCCN(Cc3cccnc3)C2)cc1 (stereo not given) | -9.5%
Cc1ccnn1CCC(=O)N1CCCC(Nc2ccc(F)c(F)c2)C1 (stereo not given) | 21.6%
O=C(NCCc1ccccc1F)c1ccc2c(c1)OCCO2 | 80.8% (active)
CC(C)(C)OC(=O)N[C@@H](Cc1ccccc1)c1nnc(S(=O)(=O)Cc2cccc(F)c2)o1 | -10.8%
CCOc1ccccc1NC(=O)CSc1nnc(Cc2cccn2C)n1-c1ccc(F)cc1 | 56.8% (active)
NC(=S)n1[nH]c(-c2ccc([N+](=O)[O-])cc2)c(N=Nc2cccc([N+](=O)[O-])c2)c1=O | 86.6% (active)
Cc1ccc(N=Cc2cc(Cc3ccccc3Cl)cc([N+](=O)[O-])c2O)c(O)c1 | 70.8% (active)
Cc1ccc(-n2nc3c(=O)n(C(C)C(=O)NCCCc4ccccc4)nc(C)c3c2C)cc1 (stereo not given) | 53.9% (active)
O=C(NCc1ccccc1)C1CCCN1S(=O)(=O)c1ccc(F)cc1 (stereo not given) | 21.4%
Cc1ccc(-c2c(C#N)c(N)n3c(nc4ccccc43)c2C#N)cc1 | 33.8%
CCOC(=O)C1=C(Cc2ccc(F)cc2)C(=O)c2ccccc2C1=O | 90.8% (active)
O=C(Nc1ccc([N+](=O)[O-])cc1)Nc1nc(-c2ccc(Cl)s2)cs1 | 42.8%
Cc1ccc(Nc2nc3nonc3[nH]c2=O)cc1Cl | -23%
O=C(Nc1ccc(Cl)c(Cl)c1)Nc1ccccc1NS(=O)(=O)c1cccs1 | 94.3% (active)
FC(F)(F)c1cnc(NNC(=S)Nc2ccccc2Cl)c(Cl)c1 | -6.8%

Structure (SMILES) | inhibition
COc1ccc(N2CCN(C(=O)c3ccc(CNS(=O)(=O)c4ccc(C)cc4)cc3)CC2)cc1 | 35.1%
COc1ccc(-c2csc(NC(=O)c3ccccc3NS(=O)(=O)c3ccc(C)cc3)n2)cc1 | 80.3% (active)
O=C(Nc1ccc(Cl)cc1)OCc1cncs1 | -60.4%
CC(/C=C/c1ccccc1)=N/NC(=O)c1cccc(Br)c1 | 13.3%
O=C(CSc1nc2ccccc2c(=O)n1Cc1ccccc1)Nc1ccc(Br)cc1C(=O)O | 53.2% (active)
Cc1sc2ncnc(Sc3nnnn3-c3ccccc3)c2c1C | 89.8% (active)
CC1=CC(C)(C)Nc2ccc(OC(=O)CN3C(=O)C4CCCCC4C3=O)cc21 (stereo not given) | 42.7%
Cc1ccc(OCC(=O)c2cc(C)n(Cc3cccs3)c2C)c([N+](=O)[O-])n1 | 68.2% (active)
Cc1cc(N2CCOCC2)c2c(N)c(Br)cc(C)c2n1 | 80.6% (active)
Cc1ccc(S(=O)(=O)c2c(C(=O)c3ccccc3)cnc3cc4c(cc23)OCCO4)cc1 | 1.5%
CCC(=O)NC(c1cccs1)c1cc([N+](=O)[O-])c2cccnc2c1O (stereo not given) | 86.2% (active)
O=C(Cn1nc([N+](=O)[O-])nc1Br)NC(c1ccccc1)c1ccccc1 | -0.7%
Cc1nc(Sc2ccc(Br)cc2)c(C#N)c(C)c1[N+](=O)[O-] | -8.7%
Cc1ccc(S(=O)(=O)NC(C(=O)N2CCOCCOCCOCC2)C(C)C)cc1 (stereo not given) | 15.4%
COc1ccc(NS(=O)(=O)c2ccc3ccccc3c2)c2ncccc12 | 27.9%
CS(=O)(=O)c1ccc2nc(NC(=O)c3cccc(NS(=O)(=O)c4ccc(F)c(F)c4)c3)sc2c1 | -0.8%
Cc1ccc2oc(Nc3nc(-c4ccccc4)cc(=O)[nH]3)nc2c1 | 93% (active)
CCOC(=O)c1sc(NC(=O)CSc2nc3c(cc2C#N)CCCCCC3)c(C#N)c1C | 52.1% (active)
Cc1cccc(NC2=C/C(=N/S(=O)(=O)c3cccs3)c3ccccc3C2=O)c1 | 63.9% (active)
Cc1ccc(-c2nn(CCC(=O)O)cc2/C=C\C(=O)c2ccc(Br)cc2)cc1 | 94.7% (active)
COc1ccc(NS(=O)(=O)c2ccc(-c3coc(C)n3)cc2)cc1OC | 47.8%
CCN1/C(=C/c2ccc3cc(C)ccc3[n+]2CC)Sc2ccccc21 | 76.1% (active)
COC(=O)N1C(=O)[C@](CC(C)C)(c2ccccc2)N1C(=O)OC | 45.2%
CCOc1ccc(NC(=O)c2ccccc2NS(=O)(=O)c2ccc(F)cc2)c([N+](=O)[O-])c1 | 11.5%

Structure (SMILES) | inhibition
Cc1nc2ccccc2c(C)c1C(=O)c1ccc(F)cc1 | 66% (active)
OCCCNc1ncnc2scc(-c3ccc(Cl)cc3)c12 | 78.5% (active)
COc1ccc(NC(=S)NC(NC(=O)c2ccc(Cl)cc2Cl)C(Cl)(Cl)Cl)c([N+](=O)[O-])c1 (stereo not given) | 34.9%
CCCc1nc(SCC(=O)Nc2nnc(SCC)s2)c2c(=O)n(C)c(=O)n(C)c2n1 | 33.2%
O=C(CN1C(=O)c2ccccc2S1(=O)=O)N1CCc2ccccc21 | 70.7% (active)
CCc1ccc(CN(C)C(=O)c2cc(COc3cccc4cnccc34)on2)cc1 | 80% (active)
Cc1ccc(NC(=O)c2ccccc2NS(=O)(=O)c2ccc(Cl)s2)cc1 | 71.2% (active)
O=C(Nc1ccc(OC(F)F)cc1)Nc1cccc(C(F)(F)F)c1 | 14.2%
CCOC(=O)c1c(N2C(=O)Nc3cc(Cl)c(Cl)cc3N2O)sc2c1CCCCC2 | 75.5% (active)
CCc1ccc(S(=O)(=O)Nc2ccc(O)c3ccccc23)cc1 | 36.3%
O=C(COC(=O)c1ccccc1C(=O)c1ccc(Cl)c([N+](=O)[O-])c1)NC1CCCCCC1 | 27.6%
O=C(N/N=C/c1cc(Cl)c(O)c(Cl)c1)c1cc2c(ccc3ccccc32)o1 | 42.9%
C/C(=N\NC(=O)c1nnn(-c2nonc2N)c1CN(C)c1ccccc1)c1ccccn1 | -26.2%
O=C(Nc1nc2ccccc2[nH]1)c1cc(F)cc(F)c1 | 80.3% (active)
CC1CCN(c2ccc(-c3cccc(NC(=O)C(F)(F)F)c3)nn2)CC1 | -170%
Cc1ccc2nc(NC(=O)CSCC(=O)OCC(=O)c3ccc(Br)cc3)sc2c1 | 75.2% (active)
O=C(Nc1ccc(Br)c2ccccc12)c1ccc2ccccc2c1O | 42.5%
Fc1ccc2[nH]c3c(N4CCc5ccccc5C4)ncnc3c2c1 | 45.8%
O=C1OCCC1Sc1nnc(-c2ccc(Cl)cc2Cl)o1 (stereo not given) | 35.1%
COc1ccc(/C=C/C(=O)C2CC2)cc1Cn1nc(C)c([N+](=O)[O-])c1C | 36.6%
COc1ccccc1CN(C)C(=O)c1cc(-c2cc(OC)c(OC)c(OC)c2)nc2ccccc12 | 20.3%
O=C(CSc1n[nH]c(-c2ccccn2)n1)Nc1ccc(Cl)cc1 | 80.1% (active)
COCCn1c(C)cc(C(=O)CSc2ncnc3sc4c(c23)CCC4)c1C | 14.2%
